# PubChem BioAssay (EPA / NIEHS)
# Where “and” joins values, the source holds several entries; their conditions need not be identical. Equal entries are not always repeated. More than one record can exist for a structure, and the calls need not agree. Calls of active or inactive are those of the source. How the source made its calls: active means hit-call score of the fitted dose curve at least 0.9, where 1 is the maximum; inactive means score below 0.9.
# How the values were obtained:
# [1] = target: CCAAT/enhancer-binding protein beta (Homo sapiens) (UniProt P17676); assay: ATG_C_EBP_CIS: Attagene CIS-FACTORIAL HepG2 Assay for human CCAAT/Enhancer Binding Protein (C/EBP) beta (AID 2282927); conditions: HepG2 Attagene cis-factorial transcription factor reporter; actives raise or lower the signal
# Sequence of CCAAT/enhancer-binding protein beta (Homo sapiens) (P17676 whole entry, looked up): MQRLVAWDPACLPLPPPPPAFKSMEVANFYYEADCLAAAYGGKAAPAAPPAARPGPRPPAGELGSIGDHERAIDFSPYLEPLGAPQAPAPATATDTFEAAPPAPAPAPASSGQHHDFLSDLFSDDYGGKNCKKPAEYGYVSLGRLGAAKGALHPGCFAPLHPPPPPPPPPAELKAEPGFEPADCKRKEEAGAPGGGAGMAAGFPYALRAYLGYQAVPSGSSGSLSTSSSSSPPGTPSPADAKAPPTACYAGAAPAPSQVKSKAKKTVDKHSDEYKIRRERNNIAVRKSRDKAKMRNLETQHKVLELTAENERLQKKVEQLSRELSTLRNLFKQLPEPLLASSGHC
# Outline: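 Endogenous transcription factor activity in human liver HepG2 cells is inferred from induction of a CEBPB-linked reporter mRNA. Exposure lasts 24 h; activity is fitted in both directions relative to DMSO.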
# [2] = ATG_CMV_CIS: Attagene CIS-FACTORIAL HepG2 Assay for human CMV (Internal Marker) (AID 2282928); conditions: HepG2 CMV promoter reporter, transcription factor profiling; actives raise or lower the signal;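 further: endpoint acts as a background internal control marker rather than a target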
# Outline: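 Fluorescence intensity of RT-PCR-derived reporter fragments, resolved by capillary electrophoresis, gives the signal. HepG2 liver cells bearing transfected cis-element reporters were treated 24 h; activity in either direction was fit relative to DMSO-treated controls.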
# [3] = ATG_DR4_LXR_CIS: Attagene CIS-FACTORIAL HepG2 Assay for human Liver X Receptor (LXR), DR4 submotif (AID 2282929); conditions: HepG2 Attagene DR4 cis-reporter, mRNA transcription; actives raise or lower the signal
# Outline: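 Readout: reporter transcript fluorescence after RT-PCR and capillary electrophoresis, fitted bidirectionally against DMSO controls. Human HepG2 liver cells carried transiently transfected multiplexed reporter constructs; endogenous transcription factor activity measured 24 h post-dosing.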
# [4] = target: Aryl hydrocarbon receptor (Homo sapiens) (UniProt P35869); assay: ATG_Ahr_CIS: Attagene CIS-FACTORIAL HepG2 Assay for human Aryl Hydrocarbon Receptor (Ahr) (AID 2282930); conditions: HepG2 AhR cis-factorial reporter transcription; actives raise or lower the signal
# Sequence of Aryl hydrocarbon receptor (Homo sapiens) (P35869 whole entry, looked up): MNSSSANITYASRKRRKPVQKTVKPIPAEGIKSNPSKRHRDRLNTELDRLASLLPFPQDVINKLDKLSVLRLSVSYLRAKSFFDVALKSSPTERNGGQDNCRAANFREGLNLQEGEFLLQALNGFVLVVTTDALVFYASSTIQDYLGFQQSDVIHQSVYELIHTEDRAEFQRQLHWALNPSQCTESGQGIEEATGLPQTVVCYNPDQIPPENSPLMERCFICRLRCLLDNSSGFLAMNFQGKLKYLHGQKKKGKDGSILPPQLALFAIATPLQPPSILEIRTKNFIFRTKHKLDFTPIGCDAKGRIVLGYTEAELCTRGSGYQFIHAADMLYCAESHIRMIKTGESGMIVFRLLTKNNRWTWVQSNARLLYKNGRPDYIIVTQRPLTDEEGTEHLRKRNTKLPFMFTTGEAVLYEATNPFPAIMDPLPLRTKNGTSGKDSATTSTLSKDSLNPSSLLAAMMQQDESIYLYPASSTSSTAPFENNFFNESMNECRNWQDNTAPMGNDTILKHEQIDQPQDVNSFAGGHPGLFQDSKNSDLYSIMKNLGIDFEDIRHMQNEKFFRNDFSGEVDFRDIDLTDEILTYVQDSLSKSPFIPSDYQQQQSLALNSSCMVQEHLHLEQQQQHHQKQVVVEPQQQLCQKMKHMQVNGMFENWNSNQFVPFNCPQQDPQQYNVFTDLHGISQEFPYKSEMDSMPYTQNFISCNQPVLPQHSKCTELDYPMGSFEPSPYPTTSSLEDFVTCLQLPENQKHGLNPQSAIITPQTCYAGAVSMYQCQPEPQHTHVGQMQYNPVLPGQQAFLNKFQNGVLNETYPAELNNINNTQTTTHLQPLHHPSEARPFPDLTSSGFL
# Outline: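 Transient MRTU transfection of HepG2 → 24 h compound exposure → total RNA, oligo(dT) RT → PCR, 6-FAM extension, HpaI cut → CE fluorescence. DMSO = baseline; bidirectional curve fit.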
# [5] = ATG_AP_1_CIS: Attagene CIS-FACTORIAL HepG2 Assay for human Activator Protein 1 (AP-1) (AID 2282931); conditions: HepG2 Attagene cis-factorial AP-1 reporter mRNA; actives raise or lower the signal
# Outline: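 Reporter transcripts were measured 24 h after dosing by RT-PCR and capillary electrophoresis of fluorescent fragments. Cells: HepG2 carrying transfected cis-regulated reporter constructs reading endogenous factor activity. Gain or loss fitted against DMSO.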
# [6] = ATG_BRE_CIS: Attagene CIS-FACTORIAL HepG2 Assay for human Bone Morphogenetic Protein (BMP) Response Element (BRE) (AID 2282933); conditions: HepG2 BMP response element reporter, Attagene transcription factor profiling; actives raise or lower the signal
# Outline: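 Endogenous transcription factor activity read in transiently transfected HepG2 cells after 24 h chemical exposure. Bidirectional curve fitting against DMSO; readout is reporter transcript level by RT-PCR with capillary electrophoresis of labelled products.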
# [7] = target: Retinoic acid receptor alpha (Homo sapiens) (UniProt P10276); assay: ATG_DR5_RAR_CIS: Attagene CIS-FACTORIAL HepG2 Assay for human Retinoic Acid Receptor Alpha (RARE), DR5 submotif (AID 2282934); conditions: HepG2 Attagene cis-factorial RARE DR5 reporter, mRNA; actives raise or lower the signal;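 on AC50: reporter responds to endogenous RAR alpha beta and gamma in HepG2 not RARA alone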
# Sequence of Retinoic acid receptor alpha (Homo sapiens) (P10276 whole entry, looked up): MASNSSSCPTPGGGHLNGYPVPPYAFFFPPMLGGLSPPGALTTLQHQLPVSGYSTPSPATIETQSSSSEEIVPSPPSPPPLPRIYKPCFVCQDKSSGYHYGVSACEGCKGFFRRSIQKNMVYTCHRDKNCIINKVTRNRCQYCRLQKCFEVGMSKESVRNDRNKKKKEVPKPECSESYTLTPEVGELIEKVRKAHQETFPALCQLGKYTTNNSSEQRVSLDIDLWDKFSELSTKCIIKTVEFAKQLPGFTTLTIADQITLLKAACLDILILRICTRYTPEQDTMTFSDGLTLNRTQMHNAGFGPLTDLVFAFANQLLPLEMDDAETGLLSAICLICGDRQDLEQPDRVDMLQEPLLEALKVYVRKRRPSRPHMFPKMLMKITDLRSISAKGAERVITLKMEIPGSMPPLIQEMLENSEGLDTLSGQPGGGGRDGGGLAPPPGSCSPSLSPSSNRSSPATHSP
# Outline: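 Transient MRTU transfection of HepG2; 24 h compound treatment; TriZol RNA, oligo(dT) RT, PCR, FAM labelling, capillary electrophoresis. Bidirectional fit vs DMSO. Endogenous TF activity at DR5 RARE.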
# [8] = target: Transcription factor E2F1 (Homo sapiens) (UniProt Q01094); assay: ATG_E2F_CIS: Attagene CIS-FACTORIAL HepG2 Assay for human E2F Transcription Factor 1 (AID 2282935); conditions: HepG2 Attagene cis-reporter, E2F reporter RNA transcripts; actives raise or lower the signal
# Sequence of Transcription factor E2F1 (Homo sapiens) (Q01094 whole entry, looked up): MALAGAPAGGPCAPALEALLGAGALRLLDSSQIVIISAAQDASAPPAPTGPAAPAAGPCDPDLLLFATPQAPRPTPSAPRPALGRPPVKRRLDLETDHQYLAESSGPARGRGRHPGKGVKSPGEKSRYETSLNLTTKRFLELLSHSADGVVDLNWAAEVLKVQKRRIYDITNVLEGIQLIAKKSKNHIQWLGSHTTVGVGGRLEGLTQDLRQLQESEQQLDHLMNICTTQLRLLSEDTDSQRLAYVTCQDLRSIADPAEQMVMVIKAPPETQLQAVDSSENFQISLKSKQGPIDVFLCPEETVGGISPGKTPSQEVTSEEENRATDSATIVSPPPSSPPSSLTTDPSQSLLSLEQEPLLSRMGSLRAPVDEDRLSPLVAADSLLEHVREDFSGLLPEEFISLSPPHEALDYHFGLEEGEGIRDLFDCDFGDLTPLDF
# Outline: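 Gain or loss of reporter transcript, fitted against DMSO, reflects E2F1-driven transcription. Transiently transfected HepG2 dosed 24 h before RNA isolation. Quantified by fluorescent RT-PCR products separated by capillary electrophoresis.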
# [9] = ATG_E_Box_CIS: Attagene CIS-FACTORIAL HepG2 Assay for human Enhancer Box (E-box) (AID 2282936); conditions: HepG2 E-box cis-reporter transcription, actives raise or lower the signal
# Outline: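 E-box-driven reporter transcripts measured in transiently transfected HepG2 after 24 h exposure: RNA reverse-transcribed, PCR-amplified, fluorescently labelled, digested and resolved by capillary electrophoresis. Gain or loss relative to DMSO.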
# [10] = ATG_M_61_CIS: Attagene CIS-FACTORIAL HepG2 Assay for M61 Transcription Factor (Internal Marker) (AID 2282937); conditions: HepG2 Attagene CIS-FACTORIAL M61 internal marker reporter; actives raise or lower the signal
# Outline: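 Readout: fluorescent reporter mRNA fragments resolved by capillary electrophoresis after RT-PCR. Transiently transfected human HepG2 cells carried MRTU constructs reporting endogenous TF activity; 24 h chemical exposure; gain or loss of signal fitted relative to DMSO.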
# [11] = ATG_EGR_CIS: Attagene CIS-FACTORIAL HepG2 Assay for human Early Growth Response 1 (EGR1) (AID 2282938); conditions: HepG2 Attagene CIS-FACTORIAL EGR reporter mRNA; actives raise or lower the signal
# Outline: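 Read-out: fluorescent reporter-mRNA fragments resolved by capillary electrophoresis after RT-PCR, 24 h post-dose in transiently transfected HepG2. Endogenous transcription-factor activity reported via cis-element-regulated reporter units; gain or loss fitted relative to DMSO.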
# [12] = ATG_M_19_CIS: Attagene CIS-FACTORIAL HepG2 Assay for M19 Transcription Factor (Internal Marker) (AID 2282939); conditions: HepG2 Attagene CIS-FACTORIAL M19 internal marker reporter; actives raise or lower the signal
# Outline: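 Internal marker readout, fitted in both directions against DMSO, from HepG2 cells carrying transfected cis-element reporter constructs; RT-PCR and capillary electrophoresis of reporter mRNA after 24 h exposure.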
# [13] = ATG_AP_2_CIS: Attagene CIS-FACTORIAL HepG2 Assay for human Activator Protein 2 (AP-2) (AID 2282932); conditions: HepG2 AP-2 cis-reporter, Attagene transcription factor profiling; actives raise or lower the signal
# Outline: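 Endogenous transcription factor activity is reported through transfected multiplex reporter constructs in HepG2, after 24 h of compound exposure. Transcripts were quantified by RT-PCR and capillary electrophoresis of fluorescent fragments. Bidirectional fit against DMSO.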
# [14] = ATG_CRE_CIS: Attagene CIS-FACTORIAL HepG2 Assay for human cAMP Responsive Element (CRE) binding protein 3 (AID 2282926); conditions: HepG2 CRE cis-reporter, Attagene multiplexed mRNA; actives raise or lower the signal
# Outline: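 Capillary electrophoresis of 6-FAM-labelled, HpaI-digested PCR products quantified reporter transcripts. These came from HepG2 transiently transfected with cis-element reporters and exposed to test chemicals for 24 hours, with DMSO defining baseline activity.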
smiles,measurement,setting,value
O=NN1CCCCCCC1,outcome,[1],inactive
same,outcome,[2],inactive
same,outcome,[3],inactive
same,outcome,[4],inactive
same,outcome,[5],inactive
same,outcome,[6],inactive
same,outcome,[7],inactive
same,outcome,[8],inactive
same,outcome,[9],inactive
same,outcome,[10],inactive
same,outcome,[11],inactive
same,outcome,[12],inactive
CN(C1CCCCC1)C1CCCCC1,outcome,[1],inactive
same,outcome,[2],inactive
same,outcome,[3],inactive
same,outcome,[4],inactive
same,outcome,[5],inactive
same,outcome,[13],inactive
same,outcome,[6],inactive
same,outcome,[7],inactive
same,outcome,[8],inactive
same,outcome,[9],inactive
same,outcome,[10],inactive
same,outcome,[12],inactive
CCCCCCCCCCCCCl,outcome,[1],inactive
same,outcome,[2],inactive
same,outcome,[3],inactive
same,outcome,[4],inactive
same,outcome,[13],inactive
same,outcome,[6],inactive
same,outcome,[7],inactive
same,outcome,[8],inactive
same,outcome,[9],inactive
same,outcome,[10],inactive
same,outcome,[12],inactive
O=C(O)COc1cc(Cl)c(Cl)cc1Cl,outcome,[1],inactive
same,outcome,[2],inactive
same,outcome,[3],inactive
same,outcome,[4],inactive
same,outcome,[5],inactive
same,outcome,[13],inactive
same,outcome,[6],inactive
same,outcome,[7],inactive
same,outcome,[8],inactive
same,outcome,[10],inactive
same,outcome,[11],inactive
same,outcome,[12],inactive
CCCCN(CCCC)C(=S)S,outcome,[1],inactive
same,AC50,[2],162 µM (active)
same,AC50,[3],100 µM (active)
same,outcome,[4],inactive
same,AC50,[5],171 µM (active)
same,outcome,[13],inactive
same,AC50,[7],100 µM (active)
same,outcome,[8],inactive
same,AC50,[9],130 µM (active)
same,outcome,[10],inactive
same,AC50,[11],110 µM (active)
CN(N=O)c1ccc([N+](=O)[O-])cc1,outcome,[14],inactive
same,outcome,[1],inactive
same,outcome,[3],inactive
same,AC50,[4],26.8 µM (active)
same,outcome,[13],inactive
same,outcome,[7],inactive
same,outcome,[8],inactive
same,outcome,[9],inactive
same,outcome,[10],inactive
same,outcome,[11],inactive
CC(C)N(C(=O)CCl)c1ccccc1,outcome,[1],inactive
same,outcome,[2],inactive
same,AC50,[3],8.6 µM (active)
same,outcome,[4],inactive
same,AC50,[13],50.4 µM (active)
same,outcome,[6],inactive
same,AC50,[7],59.1 µM (active)
same,AC50,[8],48.1 µM (active)
same,AC50,[9],18 µM (active)
same,outcome,[10],inactive
same,outcome,[11],inactive
CCN(CC)C(=O)C(Cl)=C(C)OP(=O)(OC)OC,outcome,[1],inactive
same,outcome,[2],inactive
same,outcome,[3],inactive
same,outcome,[4],inactive
same,outcome,[5],inactive
same,outcome,[13],inactive
same,outcome,[6],inactive
same,outcome,[7],inactive
same,outcome,[8],inactive
same,outcome,[9],inactive
same,outcome,[10],inactive
same,outcome,[11],inactive
same,outcome,[12],inactive
CC(C)(c1ccc(O)c(-c2ccccc2)c1)c1ccc(O)c(-c2ccccc2)c1,outcome,[1],inactive
same,outcome,[2],inactive
same,AC50,[3],4.85 µM (active)
same,outcome,[4],inactive
same,outcome,[5],inactive
same,outcome,[13],inactive
same,outcome,[7],inactive
same,outcome,[8],inactive
same,outcome,[9],inactive
same,outcome,[10],inactive
same,AC50,[11],5.2 µM (active)
same,outcome,[12],inactive
O=NN1CCCCCC1,outcome,[1],inactive
same,outcome,[2],inactive
same,outcome,[3],inactive
same,outcome,[4],inactive
same,outcome,[5],inactive
same,outcome,[13],inactive
same,outcome,[6],inactive
same,outcome,[7],inactive
same,outcome,[8],inactive
same,outcome,[10],inactive
same,outcome,[12],inactive
Cc1ccc(OP(=O)(Oc2ccc(C)cc2C)Oc2ccc(C)cc2C)c(C)c1,outcome,[1],inactive
same,outcome,[2],inactive
same,AC50,[3],11.3 µM (active)
same,outcome,[4],inactive
same,outcome,[5],inactive
same,outcome,[13],inactive
same,outcome,[7],inactive
same,outcome,[8],inactive
same,AC50,[9],25.1 µM (active)
same,outcome,[10],inactive
same,outcome,[11],inactive
O=[N+]([O-])c1ccccc1O,outcome,[1],inactive
same,outcome,[2],inactive
same,outcome,[3],inactive
same,outcome,[4],inactive
same,outcome,[13],inactive
same,outcome,[6],inactive
same,AC50,[7],27.3 µM (active)
same,outcome,[7],inactive
same,outcome,[9],inactive
same,outcome,[10],inactive
same,outcome,[11],inactive
same,outcome,[12],inactive
C#C[C@]1(O)CC[C@H]2[C@@H]3CCC4=CC(=O)CC[C@]4(C)[C@H]3CC[C@@]21C,outcome,[1],inactive
same,outcome,[2],inactive
same,outcome,[3],inactive
same,outcome,[4],inactive
same,outcome,[5],inactive
same,outcome,[13],inactive
same,outcome,[6],inactive
same,outcome,[7],inactive
same,outcome,[8],inactive
same,outcome,[9],inactive
same,outcome,[10],inactive
same,outcome,[11],inactive
C=CCN=C=S,outcome,[1],inactive
same,outcome,[3],inactive
same,outcome,[4],inactive
same,outcome,[5],inactive
same,outcome,[13],inactive
same,outcome,[6],inactive
same,outcome,[7],inactive
same,outcome,[8],inactive
same,outcome,[9],inactive
same,outcome,[10],inactive
same,outcome,[12],inactive
Cc1cc(Cl)ccc1N,outcome,[1],inactive
same,outcome,[2],inactive
same,outcome,[3],inactive
same,AC50,[4],41.4 µM (active) and 33 µM (active)
same,outcome,[5],inactive
same,outcome,[7],inactive
same,outcome,[8],inactive
same,outcome,[10],inactive
same,outcome,[12],inactive
CC(C)=CC1C(C(=O)OCc2cccc(Oc3ccccc3)c2)C1(C)C (stereo not drawn),outcome,[1],inactive
same,AC50,[3],22.3 µM (active)
same,outcome,[4],inactive
same,outcome,[5],inactive
same,outcome,[13],inactive
same,outcome,[6],inactive
same,outcome,[7],inactive
same,outcome,[8],inactive
same,outcome,[9],inactive
same,outcome,[10],inactive
same,outcome,[11],inactive
same,outcome,[12],inactive
Cc1cccc(N=Nc2ccc(N(C)C)cc2)c1,outcome,[1],inactive
same,outcome,[2],inactive
same,outcome,[3],inactive
same,AC50,[4],8.37 µM (active)
same,outcome,[5],inactive
same,outcome,[13],inactive
same,outcome,[6],inactive
same,outcome,[7],inactive
same,outcome,[8],inactive
same,outcome,[10],inactive
same,outcome,[11],inactive
same,outcome,[12],inactive
Cc1cc(C(F)(C(F)(F)F)C(F)(F)F)ccc1NC(=O)c1cccc(I)c1C(=O)NC(C)(C)CS(C)(=O)=O,outcome,[1],inactive
same,outcome,[2],inactive
same,outcome,[3],inactive
same,outcome,[4],inactive
same,outcome,[5],inactive
same,outcome,[13],inactive
same,outcome,[6],inactive
same,outcome,[7],inactive
same,outcome,[8],inactive
same,outcome,[9],inactive
same,outcome,[10],inactive
same,outcome,[12],inactive
CCOP(=S)(OCC)SCSc1cc(Cl)ccc1Cl,outcome,[1],inactive
same,outcome,[3],inactive
same,outcome,[4],inactive
same,outcome,[5],inactive
same,outcome,[13],inactive
same,outcome,[6],inactive
same,outcome,[7],inactive
same,outcome,[8],inactive
same,outcome,[9],inactive
same,outcome,[10],inactive
same,outcome,[11],inactive
same,outcome,[12],inactive
